Test results from PubChem BioAssay AID1159580 (chemical genetic matrix, 2015).
Among all 5,500 compounds or so, about 2,000 (36%) were called active. About 18% were inconclusive and are not listed. The list shows a part of the results. Unmarked numbers belong to inactive results. No stated cut-off is given here; in the data, active means normalized growth mostly below about 0.91 (no sharp cut-off); inconclusive means no clear call, values can overlap the other calls; inactive means mostly above about 0.92.

Assay: chemical genetic growth profiling, strain panel (AID 1159580);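 further: tested at 20 µM; growth read once vehicle control cultures reached saturation at 30 °C; 1 = growth at the plate median or of vehicle wells; lower values mean less growth of the strain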
Details: growth OD

O=[N+]([O-])c1cc([As](=O)(O)O)ccc1O gave a normalized growth (S. cerevisiae deletion strains, locus YJR075W, strain HOC1, hits give low values) of 1, a normalized growth (S. cerevisiae deletion strains, locus YKL009W, strain mrt4, hits give low values) of 0.986 and a normalized growth (S. cerevisiae deletion strains, locus YKL068W, hits give low values) of 0.96. The normalized growth (S. cerevisiae deletion strains, locus YKL085W, strain MDH1 (second series), hits give low values) was 0.484 (active), the normalized growth (S. cerevisiae deletion strains, locus YKL085W, strain MDH1, hits give low values) was 0.484 (active) and the normalized growth (S. cerevisiae deletion strains, locus YKL160W, strain elf1, hits give low values) was 0.959. The normalized growth (S. cerevisiae deletion strains, locus YKL190W, strain CNB1, hits give low values) was 0.983, the normalized growth (S. cerevisiae deletion strains, locus YKR001C, strain vps1, hits give low values) was 0.232 (active) and the normalized growth (S. cerevisiae deletion strains, locus YKR091W, strain srl3, hits give low values) was 0.975. For the same compound, the normalized growth (S. cerevisiae deletion strains, locus YLL001W, strain dnm1, hits give low values) was 0.936, the normalized growth (S. cerevisiae deletion strains, locus YLL026W, hits give low values) was 0.97 and the normalized growth (S. cerevisiae deletion strains, locus YLL041C, strain sdh2, hits give low values) was 0.965. The normalized growth (S. cerevisiae deletion strains, locus YLR027C, strain aat2, hits give low values) was 0.97, the normalized growth (S. cerevisiae deletion strains, locus YLR039C, strain RIC1, hits give low values) was 1.01 and the normalized growth (S. cerevisiae deletion strains, locus YLR058C, strain SHM2, hits give low values) was 0.998. For the same compound, the normalized growth (S. cerevisiae deletion strains, locus YLR102C, strain apc9, hits give low values) was 0.243 (active), the normalized growth (S. cerevisiae deletion strains, locus YLR113W, strain HOG1, hits give low values) was 1.02 and the normalized growth (S. cerevisiae deletion strains, locus YLR221C, strain rsa3, hits give low values) was 1. The normalized growth (S. cerevisiae deletion strains, locus YLR258W, strain gsy2, hits give low values) was 0.975, the normalized growth (S. cerevisiae deletion strains, locus YLR262C, strain YPT6 (second series), hits give low values) was 0.948 and the normalized growth (S. cerevisiae deletion strains, locus YLR262C, strain YPT6, hits give low values) was 1.02. For the same compound, the normalized growth (S. cerevisiae deletion strains, locus YLR268W, strain sec22, hits give low values) was 0.12 (active), the normalized growth (S. cerevisiae deletion strains, locus YLR320W, strain mms22, hits give low values) was 0.984 and the normalized growth (S. cerevisiae deletion strains, locus YLR330W, strain CHS5, hits give low values) was 0.988. For the same compound, the normalized growth (S. cerevisiae deletion strains, locus YLR342W, strain FKS1 (second series), hits give low values) was 1.07, the normalized growth (S. cerevisiae deletion strains, locus YLR342W, strain FKS1, hits give low values) was 0.978 and the normalized growth (S. cerevisiae deletion strains, locus YLR357W, strain rsc2, hits give low values) was 0.92. For the same compound, the normalized growth (S. cerevisiae deletion strains, locus YLR370C, strain arc18, hits give low values) was 0.957, the normalized growth (S. cerevisiae deletion strains, locus YLR371W, strain rom2, hits give low values) was 0.152 (active) and the normalized growth (S. cerevisiae deletion strains, locus YLR384C, strain iki3, hits give low values) was 0.938. The normalized growth (S. cerevisiae deletion strains, locus YLR418C, strain cdc73, hits give low values) was 0.146 (active), the normalized growth (S. cerevisiae deletion strains, locus YML016C, strain PPZ1, hits give low values) was 0.988 and the normalized growth (S. cerevisiae deletion strains, locus YML032C, strain rad52, hits give low values) was 0.929. For the same compound, the normalized growth (S. cerevisiae deletion strains, locus YML120C, strain ndi1, hits give low values) was 0.969, the normalized growth (S. cerevisiae deletion strains, locus YML124C, strain tub3, hits give low values) was 0.329 (active) and the normalized growth (S. cerevisiae deletion strains, locus YMR058W, strain fet3, hits give low values) was 0.977. For the same compound, the normalized growth (S. cerevisiae deletion strains, locus YMR078C, strain ctf18, hits give low values) was 0.548 (active), the normalized growth (S. cerevisiae deletion strains, locus YMR125W, strain sto1, hits give low values) was 0.943 and the normalized growth (S. cerevisiae deletion strains, locus YMR129W, hits give low values) was 0.981. For the same compound, the normalized growth (S. cerevisiae deletion strains, locus YMR205C, strain PFK2, hits give low values) was 0.983, the normalized growth (S. cerevisiae deletion strains, locus YMR223W, strain ubp8, hits give low values) was 0.129 (active) and the normalized growth (S. cerevisiae deletion strains, locus YMR231W, strain pep5, hits give low values) was 0.951. It also gave a normalized growth (S. cerevisiae deletion strains, locus YMR263W, strain SAP30, hits give low values) of 0.99, a normalized growth (S. cerevisiae deletion strains, locus YMR307W, strain GAS1, hits give low values) of 1.05 and a normalized growth (S. cerevisiae deletion strains, locus YNL067W, strain RPL9B, hits give low values) of 0.991. For the same compound, the normalized growth (S. cerevisiae deletion strains, locus YNL071W, strain lat1, hits give low values) was 0.973, the normalized growth (S. cerevisiae deletion strains, locus YNL128W, strain TEP1, hits give low values) was 0.976 and the normalized growth (S. cerevisiae deletion strains, locus YNL153C, strain GIM3, hits give low values) was 0.958. It also gave a normalized growth (S. cerevisiae deletion strains, locus YNL183C, strain NPR1, hits give low values) of 0.971, a normalized growth (S. cerevisiae deletion strains, locus YNL209W, strain ssb2, hits give low values) of 0.974 and a normalized growth (S. cerevisiae deletion strains, locus YNL233W, strain BNI4, hits give low values) of 1.01. For the same compound, the normalized growth (S. cerevisiae deletion strains, locus YNL248C, strain rpa49, hits give low values) was 0.918, the normalized growth (S. cerevisiae deletion strains, locus YNL250W, strain rad50, hits give low values) was 0.93 and the normalized growth (S. cerevisiae deletion strains, locus YNL271C, strain bni1, hits give low values) was 0.532 (active). The normalized growth (S. cerevisiae deletion strains, locus YNL298W, strain CLA4, hits give low values) was 0.877 (active), the normalized growth (S. cerevisiae deletion strains, locus YNL307C, strain MCK1, hits give low values) was 0.0701 (active) and the normalized growth (S. cerevisiae deletion strains, locus YNL322C, strain KRE1 (second series), hits give low values) was 0.974. The normalized growth (S. cerevisiae deletion strains, locus YNL322C, strain KRE1, hits give low values) was 0.991, the normalized growth (S. cerevisiae deletion strains, locus YNR049C, strain mso1, hits give low values) was 0.945 and the normalized growth (S. cerevisiae deletion strains, locus YNR052C, strain pop2, hits give low values) was 1.03. For the same compound, the normalized growth (S. cerevisiae deletion strains, locus YOL006C, strain TOP1, hits give low values) was 1.06, the normalized growth (S. cerevisiae deletion strains, locus YOL012C, strain htz1) was 0.214 and the normalized growth (S. cerevisiae deletion strains, locus YOL147C, strain pex11, hits give low values) was 0.987. For the same compound, the normalized growth (S. cerevisiae deletion strains, locus YOR001W, strain rrp6, hits give low values) was 0.965, the normalized growth (S. cerevisiae deletion strains, locus YOR061W, strain CKA2, hits give low values) was 0.991 and the normalized growth (S. cerevisiae deletion strains, locus YOR069W, strain VPS5, hits give low values) was 0.989. The normalized growth (S. cerevisiae deletion strains, locus YOR070C, strain gyp1, hits give low values) was 0.965, the normalized growth (S. cerevisiae deletion strains, locus YOR080W, strain dia2, hits give low values) was 0.961 and the normalized growth (S. cerevisiae deletion strains, locus YOR083W, strain WHI5, hits give low values) was 0.975. For the same compound, the normalized growth (S. cerevisiae deletion strains, locus YOR106W, strain vam3, hits give low values) was 0.96, the normalized growth (S. cerevisiae deletion strains, locus YOR136W, strain idh2, hits give low values) was 0.147 (active) and the normalized growth (S. cerevisiae deletion strains, locus YOR144C, strain elg1, hits give low values) was 0.996. For the same compound, the normalized growth (S. cerevisiae deletion strains, locus YOR184W, strain ser1, hits give low values) was 0.0809 (active), the normalized growth (S. cerevisiae deletion strains, locus YOR231W, strain MKK1, hits give low values) was 1.03 and the normalized growth (S. cerevisiae deletion strains, locus YOR265W, strain rbl2, hits give low values) was 0.968. For the same compound, the normalized growth (S. cerevisiae deletion strains, locus YOR270C, strain vph1, hits give low values) was 0.952, the normalized growth (S. cerevisiae deletion strains, locus YOR290C, strain snf2, hits give low values) was 0.993 and the normalized growth (S. cerevisiae deletion strains, locus YOR316C, strain cot1, hits give low values) was 0.171 (active). The normalized growth (S. cerevisiae deletion strains, locus YPL051W, strain arl3, hits give low values) was 0.967, the normalized growth (S. cerevisiae deletion strains, locus YPL055C, strain LGE1, hits give low values) was 0.946 and the normalized growth (S. cerevisiae deletion strains, locus YPL078C, strain atp4, hits give low values) was 0.951. The normalized growth (S. cerevisiae deletion strains, locus YPL106C, strain sse1, hits give low values) was 0.982, the normalized growth (S. cerevisiae deletion strains, locus YPL240C, strain hsp82, hits give low values) was 0.949 and the normalized growth (S. cerevisiae deletion strains, locus YPL241C, strain CIN2, hits give low values) was 0.995. For the same compound, the normalized growth (S. cerevisiae deletion strains, locus YPL256C, strain CLN2, hits give low values) was 1.08, the normalized growth (S. cerevisiae deletion strains, locus YPR119W, strain clb2, hits give low values) was 0.288 (active) and the normalized growth (S. cerevisiae deletion strains, locus YPR141C, strain kar3, hits give low values) was 1. For the same compound, the normalized growth (S. cerevisiae deletion strains, locus YPR163C, strain tif3, hits give low values) was 0.0934 (active), the normalized growth (S. cerevisiae deletion strains, locus YPR167C, strain met16, hits give low values) was 0.152 (active) and the normalized growth (S. cerevisiae deletion strains, strain wtn01, hits give low values) was 0.0828 (active). It also gave a normalized growth (S. cerevisiae strains, strain wild type, hits give low values) of 0.997.
